Hits are enriched below; roughly 21% of the tested compounds scored in any of these assays.
Pf growth 96h: P. falciparum growth inhibition at 96 hour, primary screen for plastid delayed-death inhibitors. AID 504834. hit rate 6.9% among 320,000. Potency, µM (highest dose often 28.7 µM), for inactives: top-dose activity change, negative = inhibition, actives largely listed as inhibitors. P. falciparum luciferase reporter growth, 96 h; further: potency means the concentration at half of the fitted maximal effect; on the % scale 0 is the no-effect control and ±100 the full control effect
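Compounds incubated with erythrocytes infected by luciferase-expressing P. falciparum (2% hematocrit, 0.05% parasitemia final) for 96 hours, 37 C in 5% CO2. Growth inhibition scored as decreased luciferase luminescence.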
Shiga inhibitor: inhibitors of Shiga toxin in Vero cells; hit rate 9.2% among 290,000; AID 2315; inhibition, % at 38.7 µM; Vero cells, Shiga toxin protein synthesis inhibition reporter; in the data active means inhibition mostly above about 28%, no sharp cut-off; inactive means mostly below about 43%; further: 0% is about no effect
Cycloheximide cs: counter-screen hit for Shiga toxin inhibitors, cycloheximide; cell reporter, cycloheximide protein synthesis inhibition counterscreen; max response, %; hit rate 12% among 300,000; AID 2314; in the data active means max response mostly above about 13%, no sharp cut-off; inactive means mostly below about 14%; further: read at 38.3 µM for the half of the compounds with a filed dose; 0% is about no effect
Pf growth 48h: inhibits P. falciparum growth in the first generation, 48 h. P. falciparum luciferase growth in erythrocytes, 48 h. hit rate 5.9% among 310,000. Potency, µM (doses to about 28.7 µM), for the others: at the highest dose activity change, negative = inhibition, actives largely listed as inhibitors; further: potency means the concentration at half of the fitted maximal effect; on the % scale 0 is the no-effect control and ±100 the full control effect
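Luciferase-expressing parasites in RBCs, 2% Hct / 0.1% parasitemia final; RPMI 1640 + 0.5% Albumax; 37 C, 5% CO2, one generation; luminescence read-out, lower signal = inhibition.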
Active calls of the source: *; ? = inconclusive; nt = no result shown; + = active, no number; [ ] = dose if it differs, or a comment. Unless noted, the call rests on the fitted dose curve; in most records, active means well fitted inhibition curve with a large enough effect; inconclusive means small, poorly fitted or top-dose-only effect, or another doubt; inactive means no such curve, though single readings can be large or run the other way.

SMILES	Pf growth 96h	Shiga inhibitor	Cycloheximide cs	Pf growth 48h
O=C(NNC(=O)c1ccccc1F)C1=NN(c2ccccc2)C(=O)CC1	?	-8	-2	?
CN(C)C1CCc2[nH]c3ccc(NC(=O)c4ccc(F)cc4)cc3c2C1 (stereo not drawn)	nt	-1	-4	nt
O=C(Nc1cc(F)c(Br)cc1F)c1ccc(Cl)cc1	177%	111*	34*	114%
CC(C)n1c(CN(C)c2ccccc2)nc2ccccc21	-9%	-4	7	?
CC(=O)OC(C(=O)NC1CCCCC1)c1ccccc1F (stereo not drawn)	9.3µM*	2	-1	3%
COCCNC(=O)C(c1ccc(F)cc1)N(C(=O)CCC(=O)Nc1ccccn1)c1cccc(C)c1 (stereo not drawn)	?	-9	-9	-16%
CC1CN(C(=O)/C=C/c2ccccc2Cl)CC(C)O1 (stereo not drawn)	-29%	11	-1	33%
CCCSc1nnc(NC(=O)c2sc3nc(-c4cccs4)ccc3c2N)s1	-51%	17	28*	?
CC1CCc2c(sc3ncn(N)c(=N)c23)C1 (stereo not drawn)	-13%	20	16	17%
CCn1nc(C)c(CNC(=O)c2cc(COc3ccc(C)nc3)on2)c1C	0%	-3	-1	-4%
CC(NC(=O)C1CCN(S(=O)(=O)N2CCCCCC2)CC1)c1ccccc1 (stereo not drawn)	nt	-7	17*	-30%
COc1ccc(OC)c(S(=O)(=O)N2CCC(C(=O)Nc3ccccc3)CC2)c1	?	-18	-1	7%
COc1ccc(-c2nc(-c3ccc(NC(=O)c4ccc(Br)o4)cc3)no2)cc1OC	?	46*	29*	?
CCCCNC(=O)c1ccc(N2CCOCC2)c(NS(=O)(=O)c2ccc(OC)cc2)c1	49%	9	-4	7.4µM*
O=C(NCc1ccc2c(c1)OCO2)c1nc(S(=O)(=O)Cc2ccccc2)ncc1Cl	-7%	32	27*	-2%
O=C(COC(=O)C1CCN(c2ccc(C(F)(F)F)cn2)CC1)Nc1cccc(F)c1	102%	nt	nt	5%
Cc1ccc(S(=O)(=O)N2CCN(CC(=O)N/N=C/C=C/c3ccccc3)CC2)cc1	26%	-9	-2	0%
CN1CCN(C2=Cc3ccccc3Sc3cc(F)ccc32)CC1	-102%	-4	-5	?
COc1ccc(C2C=C3CNS(=O)(=O)C3CC2OC(=O)c2ccc(C(F)(F)F)cc2)cc1 (stereo not drawn)	nt	-11	-10	nt
CCN(CC)c1ccc(C2Nc3cccc4cccc(c34)N2)cc1	?	24	25*	10µM*
COc1ccc(-c2nc3ncccn3c2Nc2ccc3c(c2)OCCO3)cc1	30%	29	12	?
COC(=O)c1sccc1NC(=O)COc1ccc(Cl)cc1Cl	?	12	9	63%
CCCN1C(=S)c2ccccc2C1c1ccccc1 (stereo not drawn)	?	-5	2	?
CCOC(=O)c1ccc(NC(=O)c2c(O)c3ccccc3n(C)c2=O)cc1	-20%	-7	-1	9%
Cc1ccc(C(=O)N/N=C/c2c[nH]c3ccccc23)o1	-22%	74*	23*	45%
SMILES	Pf growth 96h	Shiga inhibitor	Cycloheximide cs	Pf growth 48h
CN(Cc1ccccc1)S(=O)(=O)c1ccc(Cl)c(C(=O)NCc2ccc3c(c2)OCO3)c1	0%	-2	-1	0%
CC1CN(C)CCC1OC(=O)c1ccccc1 (stereo not drawn)	2.1µM*	-8	1	10%
CC1(C)Oc2ccc3ccc(=O)oc3c2/C(=C/NNC(N)=S)C1=O	24%	-10	-2	0.83µM*
CC(C)c1ccc(OCC(=O)N(Cc2ccccc2)c2ccccn2)cc1	?	17	14*	-26%
Nc1nc(Sc2ccc([N+](=O)[O-])cc2[N+](=O)[O-])n[nH]1	?	6	2	?
C[C@@H](C(=O)O)c1cccc(C(=O)c2ccccc2)c1	-23%	nt	nt	13%
Cc1cccc(NC(=O)c2cnc3sccn3c2=O)c1C	-18%	66*	24*	99%
CCc1ccc2c(c1)c1nnc(NN)nc1n2C	?	-6	-1	12µM*
Cc1ccc(-c2nnc(NC(=O)c3ccc([N+](=O)[O-])o3)o2)c(C)c1	13%	nt	nt	-4%
O=C(CN1CCC(n2nnc3cc(F)ccc32)CC1)N1CCc2ccccc2C1	5%	-7	-4	8.3µM*
CCc1noc(C)c1C(=O)N1CC(C)SC1=Nc1ccc(Cl)cc1 (stereo not drawn)	13µM*	nt	nt	10µM*
Cc1cc(C(=O)CS(=O)(=O)c2ccccc2)cc(C)c1OC(=O)N(C)C	?	62*	25*	?
CCc1c(O)cc(=O)n(-c2ccccc2)c1-c1ccccc1	38%	2	-2	-5%
Nc1nc(CSc2nc3ccccc3s2)nc(N2CCOCC2)n1	13%	36	15*	-2%
O=C(COc1ccccc1)N=C1SC2CS(=O)(=O)CC2N1CCc1ccccc1 (stereo not drawn)	?	-10	-7	-12%
CCOc1ccc(-n2c(SC(C)C)nc3c(c2=O)SCC3)cc1	151%	-8	2	8.3µM*
COC(=O)Cn1cc(C#N)c2ccccc21	30%	27	-2	-3%
CC(=O)N(C)c1ccc(OCC(O)CN(Cc2ccco2)S(=O)(=O)c2ccc(C)cc2)cc1 (stereo not drawn)	nt	25	-3	?
CCOC(=O)c1ccc(N2CCN(c3ccccc3F)CC2)c(NC(=O)Nc2ccccc2)c1	?	-16	1	13µM*
CC(NC(=O)C12CC3CC(C1)CC(n1cncn1)(C3)C2)C12CC3CC(CC(C3)C1)C2 (stereo not drawn)	12µM*	-5	-1	12µM*
CCOC(=O)C(Cc1ccccc1)NC(=O)CCc1nnc2ccc(N3CCCC3)nn12 (stereo not drawn)	?	10	-4	5%
C[C@@H](C(=O)NCC1CC1)[C@@H]1C[C@@]1(C)[C@@H](NC(=O)OCc1ccccc1)c1ccccc1	4.1µM*	16	3	4.1µM*
COc1ccc(Cc2nc3ccc(C(=O)N4CCN(C)C(C)C4)cc3o2)cc1OC (stereo not drawn)	-2%	9	11*	0%
CCc1ccc(C(=O)NNC(=O)C2CC(=O)N(Cc3ccccc3)C2)cc1 (stereo not drawn)	22%	nt	nt	-5%
C(=C\c1ccccc1)/C=N/Nc1nc2ccccc2[nH]1	3.3µM*	89*	27*	?
SMILES	Pf growth 96h	Shiga inhibitor	Cycloheximide cs	Pf growth 48h
COc1ccc(-c2nn(-c3ccccc3)cc2/C=C2/SC(=S)N(CCC(=O)O)C2=O)cc1	?	29	9	?
CCOC(=O)C1(Cc2cccc(Cl)c2)CCCN(C(=O)c2cc(C(C)C)nn2C)C1 (stereo not drawn)	-7%	35	32*	?
COc1ccccc1C(=O)Nc1cc2c(cc1C(=O)O)OCCCO2	-3%	-7	-6	6%
CN(C(=O)C1CCCCC1)C1(C)CCS(=O)(=O)C1 (stereo not drawn)	-1%	nt	nt	2%
COc1cc2c(cc1OC)C(COc1ccc3c(C)cc(=O)oc3c1)N(C(=O)c1ccco1)CC2 (stereo not drawn)	nt	-4	-2	?
COc1cc(N)ccc1-c1cc2ccccc2oc1=O	?	27	10	59%
COc1cc(Br)c(C(C)NC(=O)c2cccc(Br)c2)cc1OC (stereo not drawn)	1.7µM*	-12	-1	1.9µM*
CCc1nnc2c(N(C)S(=O)(=O)c3ccc(C)cc3)nc3ccccc3n12	8%	-5	-2	-1%

Bioassay records from PubChem BioAssay.
